The values below come from PubChem BioAssay (EPA / NIEHS).

Activity calls are given as the source filed them. Rule for the calls: active = hit-call score of the fitted dose curve at least 0.9, where 1 is the maximum; inactive = score below 0.9.

By AC50 is commonly meant the concentration at which the activity in the assay is half-maximal.

Read-out in one assay: Interleukin-1 alpha (IL1a), IL1A (gene 3552)
Briefly: BSK_KF3CT_IL1a: BioMAP Diversity Plus: KF3CT Assay for Interleukin-1 alpha (IL1a) Biomarker Activity (AID 2283070). The following applies: primary human keratinocytes with fibroblasts; actives raise or lower the signal. Summed up:
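IL-1a was detected by ELISA 24 h after chemical treatment of a co-culture of human skin keratinocytes and foreskin fibroblasts. Gain or loss of signal was fitted against the DMSO baseline.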
As for `C[C@]12CC[C@@H]3c4ccc(O)cc4CC[C@H]3[C@@H]1CC[C@H]2O`, the outcome was inactive.
As for `O=c1ccc2ccccc2o1`, the outcome was inactive.
For the compound `Cc1cccc2ccccc12`, the outcome was inactive.
As to `Clc1ccccc1C(c1ccccc1)(c1ccccc1)n1ccnc1`, the AC50 was 10.4 µM (active).
Turning to `CCCOC(=O)c1cc(O)c(O)c(O)c1`, the outcome was inactive.
For `COc1ccc2cc(S(=O)(=O)N[C@H](CC(=O)N[C@H](Cc3ccc(CN4[C@H](C)CCC[C@@H]4C)cc3)C(=O)N(C)C(C)C)c3ccc4c(c3)OCO4)ccc2c1`, the result was inactive.
For `CN(C)c1ccc(C(=C2C=CC(=[N+](C)C)C=C2)c2ccc(N(C)C)cc2)cc1`, the AC50 is 2.54 µM (active).
Take `O=c1c(-c2ccc(O)cc2)coc2cc(O)cc(O)c12`: the result was inactive.
For the compound `O=C=NCCCCCCN=C=O`, the outcome was inactive.
In the case of `O=C1c2ccccc2C(=O)N1CCc1noc(-c2ccc(CN3CCCCCC3)s2)n1`, the outcome was inactive.
Take `Cc1c2ccccc2c(C)c2c1ccc1ccccc12`: the result was inactive.
Consider `O=C(O)Cc1cc(I)c(Oc2ccc(O)c(I)c2)c(I)c1`, for which the result was inactive.
Take `CN1C(=O)CC[C@H]1c1cccnc1`: the outcome was inactive.
With `O=C(OCCCCCCOC(=O)c1ccccc1)c1ccccc1`, the result was inactive.
Turning to `CCN(CC)C(=O)c1cc(S(=O)(=O)Cc2ccccc2)c(N2CCC(c3ccccc3)CC2)cc1N(CC)CCN(C)C`, the outcome was inactive.
Still for that read-out and setting: as for `c1ccc2n[nH]nc2c1`, the entry is “inactive”; as for `c1ccc(C[n+]2cccc3ccccc32)cc1`, “inactive”.
In the case of `CC(=O)N1CCN(c2ccc(OC[C@H]3CO[C@](Cn4ccnc4)(c4ccc(Cl)cc4Cl)O3)cc2)CC1`, the concentration at half-maximal activity (AC50) was 33.6 µM (active).
With `CCCCCCCCOc1ccc(C(=O)c2ccccc2)c(O)c1`, the result was inactive.
In the case of `CCCC(=O)OCCC(C)C`, the result was inactive.
For `COCC(C)OCC(C)OCC(C)O` (stereo not given), the outcome was inactive.
With `CCCCCc1ccc(N)cc1`, the result was inactive.
`c1ccc2ccccc2c1`: the outcome was inactive.
With `Cc1cc(F)ccc1-c1cc(N2CC[C@@H](O)[C@H]2CO)ncc1N(C)C(=O)C(C)(C)c1cc(C(F)(F)F)cc(C(F)(F)F)c1`, the concentration at half-maximal activity (AC50) is 15 µM (active).
Turning to `CC(C)(C)c1cc(/C=C2\SC(N)=NC2=O)cc(C(C)(C)C)c1O`, the outcome was inactive.
With `Cc1cc2c(cc1C(F)(F)F)N(C(=O)Nc1ccc(Oc3cccnc3C)nc1)CC2`, the AC50 was 15.5 µM (active).
As to `Oc1ccc2ccccc2c1`, the result was inactive.
For the compound `CC[C@H](NC(=O)c1cc(F)ccc1NS(=O)(=O)c1cccc2cccnc12)c1ccccc1`, the outcome was inactive.
On the same count and under the same terms, as for `O=C(Nc1ccc(Cl)cc1)Nc1ccc(Cl)c(Cl)c1`, the entry is “inactive”; as for `O=C(O)Cn1c(=O)n(Cc2ccc(Br)cc2F)c(=O)c2ccc(Cl)cc21`, “inactive”.
`NC(=O)c1nc(-c2cccc(-c3cc(F)ccc3OCC(F)(F)C(F)(F)F)c2)n[nH]1`: the AC50 was 41.2 µM (active).
As to `OC12N=C(c3ccccc3)SC1Cc1cc(Cl)ccc12` (stereo not given), the result was inactive.
As for `Cc1ncc(CO)c(CO)c1O`, the outcome was inactive.
With `CN(C)C(=O)C1(N2CCCCC2)CCN(CC[C@@]2(c3ccc(Cl)c(Cl)c3)CN(C(=O)c3ccccc3)CCO2)CC1`, the AC50 is 34.3 µM (active).
For the compound `CCCCCCCCCC(=O)O`, the outcome was inactive.
In the case of `O=C(O)c1ccccc1C(=O)OCc1ccccc1`, the result was inactive.
For the compound `OCCO`, the outcome was inactive.
With `CC1(C)NC(=O)N(c2ccc([N+](=O)[O-])c(C(F)(F)F)c2)C1=O`, the result was inactive.

Read-out in the next assay: TIMP metallopeptidase inhibitor 2 (TIMP2), TIMP2 (gene 7077)
Briefly: BSK_KF3CT_TIMP2: BioMAP Diversity Plus: KF3CT Assay for TIMP metallopeptidase inhibitor 2 (TIMP2) Biomarker Activity (AID 2283071). The conditions noted are these: primary human keratinocytes with fibroblasts; actives raise or lower the signal. Summed up: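 TIMP-2 measured by ELISA at 24 h in human keratinocyte/fibroblast primary co-cultures exposed to chemicals. Both increases and decreases were fitted against DMSO. Parallel cultures were stained with SRB for total protein as an overt-cytotoxicity check.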
`C[C@]12CC[C@@H]3c4ccc(O)cc4CC[C@H]3[C@@H]1CC[C@H]2O`: the outcome was inactive.
The same measure, in the same setting: as for `O=c1ccc2ccccc2o1`, the entry is “inactive”; as for `Cc1cccc2ccccc12`, “inactive”.
For the compound `Clc1ccccc1C(c1ccccc1)(c1ccccc1)n1ccnc1`, the concentration at half-maximal activity (AC50) is 10 µM (active).
On to `CCCOC(=O)c1cc(O)c(O)c(O)c1`, for which the AC50 was 1.49 µM (active).
For the compound `COc1ccc2cc(S(=O)(=O)N[C@H](CC(=O)N[C@H](Cc3ccc(CN4[C@H](C)CCC[C@@H]4C)cc3)C(=O)N(C)C(C)C)c3ccc4c(c3)OCO4)ccc2c1`, the AC50 is 27.6 µM (active).
The same measure, in the same setting: as for `CN(C)c1ccc(C(=C2C=CC(=[N+](C)C)C=C2)c2ccc(N(C)C)cc2)cc1`, the figure is 1.29 µM (active).
For the compound `O=c1c(-c2ccc(O)cc2)coc2cc(O)cc(O)c12`, the outcome was inactive.
Take `O=C1c2ccccc2C(=O)N1CCc1noc(-c2ccc(CN3CCCCCC3)s2)n1`: the result was inactive.
Take `Cc1c2ccccc2c(C)c2c1ccc1ccccc12`: the result was inactive.
As for `O=C(O)Cc1cc(I)c(Oc2ccc(O)c(I)c2)c(I)c1`, the outcome was inactive.
As for `CN1C(=O)CC[C@H]1c1cccnc1`, the result was inactive.
In the case of `O=C(OCCCCCCOC(=O)c1ccccc1)c1ccccc1`, the outcome was inactive.
For the compound `CCN(CC)C(=O)c1cc(S(=O)(=O)Cc2ccccc2)c(N2CCC(c3ccccc3)CC2)cc1N(CC)CCN(C)C`, the result was inactive.
For the compound `c1ccc2n[nH]nc2c1`, the result was inactive.
Still for that read-out and setting: as for `c1ccc(C[n+]2cccc3ccccc32)cc1`, the entry is “inactive”.
On to `CC(=O)N1CCN(c2ccc(OC[C@H]3CO[C@](Cn4ccnc4)(c4ccc(Cl)cc4Cl)O3)cc2)CC1`, for which the AC50 is 31.5 µM (active).
With `CCCCCCCCOc1ccc(C(=O)c2ccccc2)c(O)c1`, the outcome was inactive.
With `CCCC(=O)OCCC(C)C`, the outcome was inactive.
With `COCC(C)OCC(C)OCC(C)O` (stereo not given), the outcome was inactive.
On to `CCCCCc1ccc(N)cc1`, for which the concentration at half-maximal activity (AC50) was 20.8 µM (active).
Regarding `c1ccc2ccccc2c1`, the result was inactive.
Turning to `Cc1cc(F)ccc1-c1cc(N2CC[C@@H](O)[C@H]2CO)ncc1N(C)C(=O)C(C)(C)c1cc(C(F)(F)F)cc(C(F)(F)F)c1`, the concentration at half-maximal activity (AC50) was 12.4 µM (active).
As to `CC(C)(C)c1cc(/C=C2\SC(N)=NC2=O)cc(C(C)(C)C)c1O`, the concentration at half-maximal activity (AC50) is 11.5 µM (active).
The same measure, in the same setting: in the case of `Cc1cc2c(cc1C(F)(F)F)N(C(=O)Nc1ccc(Oc3cccnc3C)nc1)CC2` it was 23.8 µM (active).
With `Oc1ccc2ccccc2c1`, the outcome was inactive.
Same read-out and setting: in the case of `CC[C@H](NC(=O)c1cc(F)ccc1NS(=O)(=O)c1cccc2cccnc12)c1ccccc1` it was “inactive”.
Regarding `O=C(Nc1ccc(Cl)cc1)Nc1ccc(Cl)c(Cl)c1`, the result was inactive.
On the same count and under the same terms, as for `O=C(O)Cn1c(=O)n(Cc2ccc(Br)cc2F)c(=O)c2ccc(Cl)cc21`, the entry is “inactive”.
Take `NC(=O)c1nc(-c2cccc(-c3cc(F)ccc3OCC(F)(F)C(F)(F)F)c2)n[nH]1`: the AC50 is 35 µM (active).
`OC12N=C(c3ccccc3)SC1Cc1cc(Cl)ccc12` (stereo not given): the outcome was inactive.
Regarding `Cc1ncc(CO)c(CO)c1O`, the result was inactive.
`CN(C)C(=O)C1(N2CCCCC2)CCN(CC[C@@]2(c3ccc(Cl)c(Cl)c3)CN(C(=O)c3ccccc3)CCO2)CC1`: the concentration at half-maximal activity (AC50) is 32.7 µM (active).
Regarding `CCCCCCCCCC(=O)O`, the outcome was inactive.
`O=C(O)c1ccccc1C(=O)OCc1ccccc1`: the outcome was inactive.
Consider `OCCO`, for which the outcome was inactive.
Turning to `CC1(C)NC(=O)N(c2ccc([N+](=O)[O-])c(C(F)(F)F)c2)C1=O`, the outcome was inactive.
